From PMC7862700, “An all-to-all approach to the identification of sequence-specific readers for epigenetic DNA modifications on cytosine”

Assays:
Assay in all cases: DAPPL (digital affinity profiling via proximity ligation, sequencing); 10 mM Tris-HCl pH 7.5, 50 mM NaCl, 1 mM DTT, 4% glycerol, room temperature, 30 min; GST-TFs on glutathione beads, 16-mer random dsDNA library, 0.1% formaldehyde crosslink after washing; high values mean tight binding
[1] = molecular target: T1, FLI1 (Homo sapiens, UniProt Q01543 1-452); conditions: protein: recombinant; tags: N-terminal GST; dsDNA, one strand shown
T1 sequence: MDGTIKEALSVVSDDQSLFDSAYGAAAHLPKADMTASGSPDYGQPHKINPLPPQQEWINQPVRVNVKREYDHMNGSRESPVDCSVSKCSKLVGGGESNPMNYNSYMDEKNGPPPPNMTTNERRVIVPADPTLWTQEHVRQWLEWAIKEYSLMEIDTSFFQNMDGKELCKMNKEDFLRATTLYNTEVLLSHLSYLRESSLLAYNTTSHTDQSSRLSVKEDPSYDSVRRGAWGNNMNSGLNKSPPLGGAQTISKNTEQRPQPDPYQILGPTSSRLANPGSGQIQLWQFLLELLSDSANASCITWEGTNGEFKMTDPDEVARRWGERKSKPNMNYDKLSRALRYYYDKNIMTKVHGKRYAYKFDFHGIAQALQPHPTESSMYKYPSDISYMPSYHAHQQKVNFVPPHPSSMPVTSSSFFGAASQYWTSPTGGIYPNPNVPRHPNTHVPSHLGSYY
Procedure, shortened: (§1)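 Pools were built from human transcription factors expressed in yeast as GST fusions, captured on glutathione beads and DNA-barcoded, along with a tag-only sample. Incubation with 200 nmole of a 16-mer random double-stranded DNA library lasted 30 min at room temperature in Tris/NaCl/DTT/glycerol buffer, and was followed by washing, 0.1% formaldehyde crosslinking, proximity ligation, PCR amplification and Illumina NextSeq500 sequencing. Binding signal is the quotient of each hexamer's read frequency for a factor and its frequency for the tag-only sample.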

[2] = molecular target: T2, ELK1 (Homo sapiens, UniProt P19419 1-428); conditions: protein: recombinant; tags: N-terminal GST; dsDNA, one strand shown
T2 sequence: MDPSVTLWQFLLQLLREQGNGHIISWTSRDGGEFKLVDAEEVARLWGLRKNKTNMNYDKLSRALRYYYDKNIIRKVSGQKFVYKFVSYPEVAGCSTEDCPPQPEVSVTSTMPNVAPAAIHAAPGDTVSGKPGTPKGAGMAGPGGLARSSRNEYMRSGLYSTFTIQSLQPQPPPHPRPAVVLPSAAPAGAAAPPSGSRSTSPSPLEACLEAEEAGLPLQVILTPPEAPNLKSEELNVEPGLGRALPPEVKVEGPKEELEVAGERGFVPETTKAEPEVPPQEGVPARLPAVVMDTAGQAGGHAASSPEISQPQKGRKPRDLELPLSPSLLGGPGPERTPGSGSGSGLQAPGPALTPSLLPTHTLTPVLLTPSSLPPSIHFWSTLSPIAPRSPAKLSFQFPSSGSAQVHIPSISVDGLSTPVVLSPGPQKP
Procedure, shortened: as §1

[3] = molecular target: T3, GABPA (Homo sapiens, UniProt Q06546 1-454); conditions: protein: recombinant; tags: N-terminal GST; dsDNA, one strand shown
T3 sequence: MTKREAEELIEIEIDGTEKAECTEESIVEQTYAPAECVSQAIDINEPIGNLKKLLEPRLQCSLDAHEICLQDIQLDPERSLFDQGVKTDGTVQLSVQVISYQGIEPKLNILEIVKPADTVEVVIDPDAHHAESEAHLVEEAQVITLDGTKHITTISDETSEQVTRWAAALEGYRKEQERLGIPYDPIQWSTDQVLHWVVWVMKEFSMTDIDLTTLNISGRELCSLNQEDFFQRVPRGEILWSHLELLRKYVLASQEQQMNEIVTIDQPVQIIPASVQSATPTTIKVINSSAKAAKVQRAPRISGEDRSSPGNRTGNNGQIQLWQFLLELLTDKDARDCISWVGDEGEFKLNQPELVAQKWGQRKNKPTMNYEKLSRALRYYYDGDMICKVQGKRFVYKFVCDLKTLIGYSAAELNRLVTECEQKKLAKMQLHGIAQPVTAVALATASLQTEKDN
Procedure, shortened: as §1

[4] = molecular target: T4, ERG (Homo sapiens, UniProt P11308 1-479); conditions: protein: recombinant; tags: N-terminal GST; dsDNA, one strand shown
T4 sequence: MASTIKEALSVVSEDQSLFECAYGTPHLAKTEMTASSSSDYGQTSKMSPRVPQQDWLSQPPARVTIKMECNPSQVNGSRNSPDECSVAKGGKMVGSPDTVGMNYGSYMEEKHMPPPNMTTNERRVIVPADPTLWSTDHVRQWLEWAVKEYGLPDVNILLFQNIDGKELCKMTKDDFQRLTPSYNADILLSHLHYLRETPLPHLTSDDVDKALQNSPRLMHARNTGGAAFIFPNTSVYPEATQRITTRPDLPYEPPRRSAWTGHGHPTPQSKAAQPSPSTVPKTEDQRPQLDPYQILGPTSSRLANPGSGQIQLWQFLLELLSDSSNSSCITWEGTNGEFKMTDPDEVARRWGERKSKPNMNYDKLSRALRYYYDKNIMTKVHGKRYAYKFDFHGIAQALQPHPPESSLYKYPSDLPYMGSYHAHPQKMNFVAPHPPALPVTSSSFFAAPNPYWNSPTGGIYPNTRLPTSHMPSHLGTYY
Procedure, shortened: as §1

[5] = molecular target: ELF1 (Homo sapiens, UniProt P32519 1-619); conditions: protein: recombinant; tags: N-terminal GST; dsDNA, one strand shown
Procedure, shortened: as §1

[6] = molecular target: T5, EHF (Homo sapiens, UniProt Q9NZC4 1-300); conditions: protein: recombinant; tags: N-terminal GST; dsDNA, one strand shown
T5 sequence: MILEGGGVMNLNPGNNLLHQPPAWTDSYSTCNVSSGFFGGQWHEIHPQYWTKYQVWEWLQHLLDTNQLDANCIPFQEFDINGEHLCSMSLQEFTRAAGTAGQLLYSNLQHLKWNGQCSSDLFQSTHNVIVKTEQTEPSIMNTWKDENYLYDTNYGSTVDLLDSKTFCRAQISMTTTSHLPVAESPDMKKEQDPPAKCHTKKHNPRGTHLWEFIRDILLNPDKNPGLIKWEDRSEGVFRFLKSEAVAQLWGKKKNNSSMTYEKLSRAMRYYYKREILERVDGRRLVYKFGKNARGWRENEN
Procedure, shortened: as §1

[7] = molecular target: SPI1 (Homo sapiens, UniProt P17947 1-270); conditions: protein: recombinant; tags: N-terminal GST; dsDNA, one strand shown
Procedure, shortened: as §1

[8] = molecular target: SPIB (Homo sapiens, UniProt Q01892 1-262); conditions: protein: recombinant; tags: N-terminal GST; dsDNA, one strand shown
Procedure, shortened: as §1

[9] = molecular target: T6, ELK3 (Homo sapiens, UniProt P41970 1-407); conditions: protein: recombinant; tags: N-terminal GST; dsDNA, one strand shown
T6 sequence: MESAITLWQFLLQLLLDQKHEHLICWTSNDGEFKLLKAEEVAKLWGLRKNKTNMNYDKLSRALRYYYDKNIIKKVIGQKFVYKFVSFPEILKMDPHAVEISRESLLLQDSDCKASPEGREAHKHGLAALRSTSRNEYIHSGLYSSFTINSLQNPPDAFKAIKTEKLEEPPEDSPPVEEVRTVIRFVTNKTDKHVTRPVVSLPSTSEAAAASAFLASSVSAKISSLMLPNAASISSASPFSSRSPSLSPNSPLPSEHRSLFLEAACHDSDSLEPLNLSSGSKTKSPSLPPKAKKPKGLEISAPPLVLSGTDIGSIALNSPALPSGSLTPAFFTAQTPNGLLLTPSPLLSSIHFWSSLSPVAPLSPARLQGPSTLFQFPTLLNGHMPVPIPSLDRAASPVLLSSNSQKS
Procedure, shortened: as §1

[10] = molecular target: T7, FEV (Homo sapiens, UniProt Q99581 1-238); conditions: protein: recombinant; tags: N-terminal GST; dsDNA, one strand shown
T7 sequence: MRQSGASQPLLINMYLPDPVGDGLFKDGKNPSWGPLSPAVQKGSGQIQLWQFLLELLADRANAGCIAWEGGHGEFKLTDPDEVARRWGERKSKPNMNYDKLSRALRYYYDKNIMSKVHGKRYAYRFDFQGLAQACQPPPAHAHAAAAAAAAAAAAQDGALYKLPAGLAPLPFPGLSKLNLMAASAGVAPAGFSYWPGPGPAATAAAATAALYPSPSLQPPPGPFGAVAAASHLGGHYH
Procedure, shortened: as §1

[11] = molecular target: ETV5 (Homo sapiens, UniProt P41161 1-510); conditions: protein: recombinant; tags: N-terminal GST; dsDNA, one strand shown
Procedure, shortened: as §1

[12] = molecular target: HSF1 (Homo sapiens, UniProt Q00613 1-529); conditions: protein: recombinant; tags: N-terminal GST; chain copies: 3; dsDNA, one strand shown
Procedure, shortened: as §1

[13] = molecular target: T8, SPIC (Homo sapiens, UniProt Q8N5J4 1-248); conditions: protein: recombinant; tags: N-terminal GST; dsDNA, one strand shown
T8 sequence: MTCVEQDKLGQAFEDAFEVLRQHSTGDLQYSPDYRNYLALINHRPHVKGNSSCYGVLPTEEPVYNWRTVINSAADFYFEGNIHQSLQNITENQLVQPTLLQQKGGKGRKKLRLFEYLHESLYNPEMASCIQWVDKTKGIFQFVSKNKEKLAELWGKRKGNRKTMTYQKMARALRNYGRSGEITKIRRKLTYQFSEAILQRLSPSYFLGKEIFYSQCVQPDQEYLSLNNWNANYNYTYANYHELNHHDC
Procedure, shortened: as §1

[14] = molecular target: ELF4 (Homo sapiens, UniProt Q99607 1-663); conditions: protein: recombinant; tags: N-terminal GST; dsDNA, one strand shown
Procedure, shortened: as §1

[15] = molecular target: T9, ELK4 (Homo sapiens, UniProt P28324-2 1-405); conditions: protein: recombinant; tags: N-terminal GST; dsDNA, one strand shown
T9 sequence: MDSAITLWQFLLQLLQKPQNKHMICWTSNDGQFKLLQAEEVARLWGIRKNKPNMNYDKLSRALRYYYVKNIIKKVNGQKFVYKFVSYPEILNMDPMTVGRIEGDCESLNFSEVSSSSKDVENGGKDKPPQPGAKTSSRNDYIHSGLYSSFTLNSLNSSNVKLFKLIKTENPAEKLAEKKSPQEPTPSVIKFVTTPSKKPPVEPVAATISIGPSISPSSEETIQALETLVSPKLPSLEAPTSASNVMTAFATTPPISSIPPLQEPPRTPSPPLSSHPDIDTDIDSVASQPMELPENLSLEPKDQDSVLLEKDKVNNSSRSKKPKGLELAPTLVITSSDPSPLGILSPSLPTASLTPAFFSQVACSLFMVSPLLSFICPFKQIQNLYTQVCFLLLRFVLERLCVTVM
Procedure, shortened: as §1

[16] = molecular target: T10, ETV2 (Homo sapiens, UniProt O00321 1-342); conditions: protein: recombinant; tags: N-terminal GST; dsDNA, one strand shown
T10 sequence: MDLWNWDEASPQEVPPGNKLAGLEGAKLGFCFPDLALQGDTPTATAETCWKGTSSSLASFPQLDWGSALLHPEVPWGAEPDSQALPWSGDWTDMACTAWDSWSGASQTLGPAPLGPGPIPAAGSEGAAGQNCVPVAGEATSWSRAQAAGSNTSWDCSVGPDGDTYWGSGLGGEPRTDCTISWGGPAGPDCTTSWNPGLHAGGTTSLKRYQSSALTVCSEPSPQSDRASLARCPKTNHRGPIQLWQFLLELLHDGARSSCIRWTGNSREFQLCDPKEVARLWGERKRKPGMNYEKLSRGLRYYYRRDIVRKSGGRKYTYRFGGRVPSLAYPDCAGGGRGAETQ
Procedure, shortened: as §1

[17] = molecular target: T11, ELF3 (Homo sapiens, UniProt P78545 1-371); conditions: protein: recombinant; tags: N-terminal GST; dsDNA, one strand shown
T11 sequence: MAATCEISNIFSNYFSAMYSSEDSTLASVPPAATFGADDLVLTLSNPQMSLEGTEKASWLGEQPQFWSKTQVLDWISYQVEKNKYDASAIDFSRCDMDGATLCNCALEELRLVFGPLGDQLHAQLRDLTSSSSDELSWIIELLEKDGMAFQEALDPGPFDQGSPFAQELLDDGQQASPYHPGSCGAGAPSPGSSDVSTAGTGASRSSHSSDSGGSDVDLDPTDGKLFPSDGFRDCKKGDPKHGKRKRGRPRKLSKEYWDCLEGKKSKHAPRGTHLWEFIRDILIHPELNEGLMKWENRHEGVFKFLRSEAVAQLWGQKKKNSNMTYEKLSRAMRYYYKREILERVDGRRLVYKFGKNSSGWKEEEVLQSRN
Procedure, shortened: as §1

[18] = molecular target: CRX (Homo sapiens, UniProt O43186 1-299); conditions: protein: recombinant; tags: N-terminal GST; dsDNA, one strand shown
Procedure, shortened: as §1

[19] = molecular target: ETV1 (Homo sapiens, UniProt P50549 1-477); conditions: protein: recombinant; tags: N-terminal GST; dsDNA, one strand shown
Procedure, shortened: as §1

ETV5, sequence (P41161 whole entry): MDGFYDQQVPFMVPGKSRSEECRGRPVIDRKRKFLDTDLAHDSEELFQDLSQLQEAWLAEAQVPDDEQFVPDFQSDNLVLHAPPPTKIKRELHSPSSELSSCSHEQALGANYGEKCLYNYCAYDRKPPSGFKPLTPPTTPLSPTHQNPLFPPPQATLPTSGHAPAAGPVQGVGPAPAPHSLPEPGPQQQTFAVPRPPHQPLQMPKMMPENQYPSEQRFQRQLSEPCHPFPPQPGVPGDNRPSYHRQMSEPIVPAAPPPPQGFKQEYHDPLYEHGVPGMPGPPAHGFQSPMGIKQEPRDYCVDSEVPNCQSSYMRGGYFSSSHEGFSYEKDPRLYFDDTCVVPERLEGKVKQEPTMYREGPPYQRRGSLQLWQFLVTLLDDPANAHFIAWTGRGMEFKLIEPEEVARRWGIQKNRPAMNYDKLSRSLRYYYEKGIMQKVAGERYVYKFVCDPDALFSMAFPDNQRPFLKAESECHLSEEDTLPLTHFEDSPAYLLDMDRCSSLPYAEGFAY
CRX, sequence (O43186 whole entry): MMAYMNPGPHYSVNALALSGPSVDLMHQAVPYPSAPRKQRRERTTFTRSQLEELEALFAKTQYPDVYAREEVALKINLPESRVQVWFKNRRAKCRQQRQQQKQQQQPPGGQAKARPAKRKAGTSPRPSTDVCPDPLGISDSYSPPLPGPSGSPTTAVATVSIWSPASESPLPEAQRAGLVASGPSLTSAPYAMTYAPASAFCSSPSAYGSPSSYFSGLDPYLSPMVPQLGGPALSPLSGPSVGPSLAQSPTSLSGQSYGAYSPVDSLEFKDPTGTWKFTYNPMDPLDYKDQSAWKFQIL
ELF1, sequence (P32519 whole entry): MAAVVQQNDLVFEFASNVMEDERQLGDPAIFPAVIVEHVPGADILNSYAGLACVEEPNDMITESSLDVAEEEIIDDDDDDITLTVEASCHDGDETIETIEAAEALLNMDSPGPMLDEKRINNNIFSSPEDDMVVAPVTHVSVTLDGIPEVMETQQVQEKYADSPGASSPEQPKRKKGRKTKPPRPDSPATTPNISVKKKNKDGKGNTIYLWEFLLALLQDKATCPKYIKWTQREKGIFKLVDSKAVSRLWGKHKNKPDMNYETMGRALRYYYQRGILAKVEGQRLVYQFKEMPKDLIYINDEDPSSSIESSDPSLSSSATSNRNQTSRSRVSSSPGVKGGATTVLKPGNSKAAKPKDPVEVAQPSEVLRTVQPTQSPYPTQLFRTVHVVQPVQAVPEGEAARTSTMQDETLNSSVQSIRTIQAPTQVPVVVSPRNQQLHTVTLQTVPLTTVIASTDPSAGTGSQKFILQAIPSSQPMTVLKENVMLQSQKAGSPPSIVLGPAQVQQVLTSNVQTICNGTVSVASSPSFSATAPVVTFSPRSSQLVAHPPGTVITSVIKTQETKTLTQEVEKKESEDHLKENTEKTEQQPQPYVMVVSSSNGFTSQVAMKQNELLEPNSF
ETV1, sequence (P50549 whole entry): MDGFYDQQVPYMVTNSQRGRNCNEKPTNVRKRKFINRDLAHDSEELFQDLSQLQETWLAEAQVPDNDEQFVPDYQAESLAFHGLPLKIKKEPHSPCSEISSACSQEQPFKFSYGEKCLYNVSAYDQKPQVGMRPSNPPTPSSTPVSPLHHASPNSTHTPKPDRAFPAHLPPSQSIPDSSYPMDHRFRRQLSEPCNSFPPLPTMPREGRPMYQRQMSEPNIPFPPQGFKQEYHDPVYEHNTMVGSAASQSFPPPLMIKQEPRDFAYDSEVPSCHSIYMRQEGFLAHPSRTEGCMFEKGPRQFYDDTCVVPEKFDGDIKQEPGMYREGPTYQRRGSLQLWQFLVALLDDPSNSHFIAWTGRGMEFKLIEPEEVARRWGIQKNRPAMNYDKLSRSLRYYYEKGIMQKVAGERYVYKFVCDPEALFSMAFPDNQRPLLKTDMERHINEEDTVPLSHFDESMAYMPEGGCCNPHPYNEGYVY
ELF4, sequence (Q99607 whole entry): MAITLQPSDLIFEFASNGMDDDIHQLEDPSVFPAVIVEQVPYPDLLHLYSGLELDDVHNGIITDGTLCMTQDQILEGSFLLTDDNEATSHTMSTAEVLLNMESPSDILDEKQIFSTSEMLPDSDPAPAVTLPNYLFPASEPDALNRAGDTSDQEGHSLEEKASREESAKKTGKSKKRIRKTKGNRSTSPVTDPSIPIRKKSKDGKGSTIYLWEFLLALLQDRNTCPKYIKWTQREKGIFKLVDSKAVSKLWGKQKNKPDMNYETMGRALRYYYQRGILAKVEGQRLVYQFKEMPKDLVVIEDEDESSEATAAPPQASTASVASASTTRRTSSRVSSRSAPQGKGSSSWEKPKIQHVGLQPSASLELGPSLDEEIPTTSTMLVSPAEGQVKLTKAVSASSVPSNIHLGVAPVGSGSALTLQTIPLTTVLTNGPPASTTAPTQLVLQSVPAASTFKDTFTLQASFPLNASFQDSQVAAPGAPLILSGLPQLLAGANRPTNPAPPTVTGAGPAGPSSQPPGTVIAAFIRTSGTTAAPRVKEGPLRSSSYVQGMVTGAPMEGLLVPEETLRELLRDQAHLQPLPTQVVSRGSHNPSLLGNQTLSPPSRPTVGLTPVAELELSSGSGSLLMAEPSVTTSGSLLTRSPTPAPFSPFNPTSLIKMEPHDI
SPIB, sequence (Q01892 whole entry): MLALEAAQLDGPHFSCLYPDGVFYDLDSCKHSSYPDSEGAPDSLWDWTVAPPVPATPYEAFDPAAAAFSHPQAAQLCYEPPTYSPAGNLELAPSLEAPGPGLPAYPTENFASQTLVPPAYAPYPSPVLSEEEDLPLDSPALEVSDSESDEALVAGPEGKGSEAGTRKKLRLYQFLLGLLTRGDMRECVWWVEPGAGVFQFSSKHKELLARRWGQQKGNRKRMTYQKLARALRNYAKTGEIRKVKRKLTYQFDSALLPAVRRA
HSF1, sequence (Q00613 whole entry): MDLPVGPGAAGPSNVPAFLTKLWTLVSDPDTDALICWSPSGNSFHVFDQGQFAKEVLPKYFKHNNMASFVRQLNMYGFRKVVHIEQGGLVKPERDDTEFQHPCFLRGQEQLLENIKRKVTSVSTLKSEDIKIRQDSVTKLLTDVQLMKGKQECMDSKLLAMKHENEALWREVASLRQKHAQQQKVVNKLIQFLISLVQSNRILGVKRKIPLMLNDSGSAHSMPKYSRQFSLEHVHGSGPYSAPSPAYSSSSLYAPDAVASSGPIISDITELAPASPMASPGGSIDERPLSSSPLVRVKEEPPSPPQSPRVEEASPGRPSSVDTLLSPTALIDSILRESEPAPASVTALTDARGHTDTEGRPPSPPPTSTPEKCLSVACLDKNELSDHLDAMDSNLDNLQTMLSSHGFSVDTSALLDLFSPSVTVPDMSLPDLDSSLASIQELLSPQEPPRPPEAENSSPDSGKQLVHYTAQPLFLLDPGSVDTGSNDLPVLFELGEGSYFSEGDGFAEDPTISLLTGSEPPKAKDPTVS

TGTCTA was tested, and the binding signal [1] was 1.2 fold enrichment (6-mer frequency, TF over GST control), the binding signal [2] was 1.15 fold enrichment (6-mer frequency, TF over GST control) and the binding signal [3] was 1.12 fold enrichment (6-mer frequency, TF over GST control). The binding signal [4] was 1.17 fold enrichment (6-mer frequency, TF over GST control), the binding signal [5] was 1.15 fold enrichment (6-mer frequency, TF over GST control) and the binding signal [6] was 1.12 fold enrichment (6-mer frequency, TF over GST control). The binding signal [7] was 1.09 fold enrichment (6-mer frequency, TF over GST control), the binding signal [8] was 1.02 fold enrichment (6-mer frequency, TF over GST control) and the binding signal [9] was 1.36 fold enrichment (6-mer frequency, TF over GST control). The binding signal [10] was 1.14 fold enrichment (6-mer frequency, TF over GST control), the binding signal [11] was 1.24 fold enrichment (6-mer frequency, TF over GST control) and the binding signal [12] was 1.15 fold enrichment (6-mer frequency, TF over GST control). The binding signal [13] was 1.35 fold enrichment (6-mer frequency, TF over GST control), the binding signal [14] was 1.2 fold enrichment (6-mer frequency, TF over GST control) and the binding signal [15] was 1.06 fold enrichment (6-mer frequency, TF over GST control). For the same sequence, the binding signal [16] was 1.34 fold enrichment (6-mer frequency, TF over GST control), the binding signal [17] was 1.06 fold enrichment (6-mer frequency, TF over GST control) and the binding signal [18] was 1.05 fold enrichment (6-mer frequency, TF over GST control). The binding signal [19] was 1.24 fold enrichment (6-mer frequency, TF over GST control).
